Measured values from the supplement of paper PMC13380429.

Tested on: Vero E6 infected with SARS-CoV-2
Assay: inhibition of SARS-CoV-2 cytopathic effect; higher = more antiviral protection, active = above 15
Settings: 48 h

Measured: inhibition of SARS-CoV-2 cytopathic effect

COc1ccc(Nc2nccc(NCCO)n2)cc1 [cardiogenol-C]
inactive: 1 nM 0.83% | 8.33 nM -0.02% | 100 nM -0.4% | 833.33 nM 0.3% | 10000 nM 1.2%

CCc1cccc(CC)c1NC(=O)CN(CC(=O)O)CC(=O)O [etifenin]
inactive: 1 nM -0.66% | 8.33 nM 1.39% | 100 nM 0.25% | 833.33 nM 0.46% | 10000 nM 3.26%

C=CC(=O)Nc1ccc2ncnc(Nc3cccc(Br)c3)c2c1
inactive: 1 nM -0.46% | 8.33 nM -1.31% | 100 nM -13.7% | 833.33 nM -13.8% | 10000 nM -13.2%

O=C(COc1ccc(C(=O)c2ccccc2)cc1)NC1CCN(Cc2ccccc2)CC1 [adiporon]
inactive: 1 nM -2.19% | 8.33 nM -0.76% | 100 nM 0.29% | 833.33 nM 0.19% | 10000 nM -1.05%

CCc1cc2c(c(CC)n1)CCC(=O)N2Cc1ccc(-c2ccccc2-c2nnn[nH]2)cc1
inactive: 1 nM -4.46% | 8.33 nM -5.09% | 100 nM -2.79% | 833.33 nM -3.64% | 10000 nM -0.49%

CCN(C(=O)c1c(O)c2c(Cl)cccc2n(C)c1=O)c1ccccc1 [laquinimod]
inactive: 1 nM 1.55% | 8.33 nM -0.45% | 100 nM 0.71% | 833.33 nM -5.3% | 10000 nM -6.25%

c1ccc(N2CCN(Cc3nc4ccccc4[nH]3)CC2)nc1
inactive: 1 nM 3.44% | 8.33 nM 2.21% | 100 nM -0.12% | 833.33 nM 0.36% | 10000 nM -0.76%
